The values that follow come from ChEMBL document CHEMBL3988442, “University of Dundee, Small-Polar-MMV Screening Library” (2021).

What all share (design): scale not given: direction of the effect not stated beside the values
The target of assay [1] is Protein translocase subunit SecA (Escherichia coli (strain K12)) (UniProt P10408). The assay is described as follows: Assay to Identify E. coli SecA ATPase Inhibitors. Format: functional. Conditions: 30 µM.
The target of assay [2] is T1, Ubiquitin-activating enzyme e1, putative (Leishmania donovani (strain BPK282A1)) (UniProt E9BSI1).
T1 sequence (whole entry): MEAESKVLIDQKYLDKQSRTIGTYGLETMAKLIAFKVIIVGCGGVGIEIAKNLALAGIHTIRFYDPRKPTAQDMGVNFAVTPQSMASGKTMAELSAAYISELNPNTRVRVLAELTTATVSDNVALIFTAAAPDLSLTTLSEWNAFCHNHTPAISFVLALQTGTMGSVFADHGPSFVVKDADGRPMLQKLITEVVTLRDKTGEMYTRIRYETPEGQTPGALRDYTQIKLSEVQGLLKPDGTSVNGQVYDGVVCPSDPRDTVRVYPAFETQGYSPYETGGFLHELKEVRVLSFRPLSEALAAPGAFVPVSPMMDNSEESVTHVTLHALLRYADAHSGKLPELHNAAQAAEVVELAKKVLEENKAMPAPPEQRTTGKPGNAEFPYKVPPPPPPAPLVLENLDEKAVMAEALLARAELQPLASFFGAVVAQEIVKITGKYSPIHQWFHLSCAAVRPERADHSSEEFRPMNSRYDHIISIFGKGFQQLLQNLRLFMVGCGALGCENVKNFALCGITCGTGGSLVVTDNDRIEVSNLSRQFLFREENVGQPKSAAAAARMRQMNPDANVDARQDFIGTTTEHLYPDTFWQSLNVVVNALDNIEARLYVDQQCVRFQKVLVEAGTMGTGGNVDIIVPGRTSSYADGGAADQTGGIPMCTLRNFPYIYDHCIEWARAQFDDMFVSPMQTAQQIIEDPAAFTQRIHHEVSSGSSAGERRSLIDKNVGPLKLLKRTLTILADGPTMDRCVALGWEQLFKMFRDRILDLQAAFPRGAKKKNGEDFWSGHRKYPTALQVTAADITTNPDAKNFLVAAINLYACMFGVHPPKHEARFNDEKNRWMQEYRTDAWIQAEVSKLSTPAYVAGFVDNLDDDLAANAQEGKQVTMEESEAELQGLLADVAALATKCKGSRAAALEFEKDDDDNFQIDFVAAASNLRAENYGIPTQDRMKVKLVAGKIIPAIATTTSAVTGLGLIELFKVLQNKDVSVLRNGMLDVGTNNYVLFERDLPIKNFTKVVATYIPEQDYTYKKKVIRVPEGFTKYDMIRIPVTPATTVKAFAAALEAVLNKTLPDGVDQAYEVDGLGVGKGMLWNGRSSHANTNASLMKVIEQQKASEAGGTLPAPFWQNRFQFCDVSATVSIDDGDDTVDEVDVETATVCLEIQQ
The assay is described as follows: Leishmania donovani Ubiquitin Activating Enzyme (LdE1). Format: functional. Particulars: 30 µM.

Assay [3] addresses AMP-activated protein kinase, AMPK (Homo sapiens) (UniProt P54646+O43741+P54619+Q9UGJ0+Q9Y478+Q13131+Q9UGI9). Put plainly: AMP-dependent Kinase enzyme assay. An in vitro enzyme assay that detects ADP turnover that is directly proportional to AMPK activity. This uses naive AMPK that is activated during the assay with MK-8722. Format: functional. Conditions: 30 µM.
In assay [4] the target is Sialic acid-binding Ig-like lectin 9 (Homo sapiens) (UniProt Q9Y336). Put plainly: Hs-Siglec9 ALPHAscreen SOP 20170721. Particulars: 10 µM. (In Alpha technology, singlet oxygen from a donor bead excites a nearby acceptor bead.)
Sialic acid-binding Ig-like lectin 9 (Homo sapiens), sequence (Q9Y336 whole entry): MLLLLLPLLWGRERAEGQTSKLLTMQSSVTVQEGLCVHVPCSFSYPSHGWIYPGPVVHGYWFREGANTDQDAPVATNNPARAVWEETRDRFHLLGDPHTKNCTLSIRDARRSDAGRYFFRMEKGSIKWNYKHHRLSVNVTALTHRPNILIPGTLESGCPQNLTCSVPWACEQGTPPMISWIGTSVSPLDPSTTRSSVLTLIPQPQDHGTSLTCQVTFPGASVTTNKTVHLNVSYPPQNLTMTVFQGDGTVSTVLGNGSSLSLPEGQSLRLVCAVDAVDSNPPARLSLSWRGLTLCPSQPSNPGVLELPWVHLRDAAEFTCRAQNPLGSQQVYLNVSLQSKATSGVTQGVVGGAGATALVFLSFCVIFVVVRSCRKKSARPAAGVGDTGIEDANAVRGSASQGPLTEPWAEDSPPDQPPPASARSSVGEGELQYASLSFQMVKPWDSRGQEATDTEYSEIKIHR
Another assay concerns Trypanosoma cruzi. The assay is described as follows: Trypanosoma cruzi phosphomannomutase and mannose-1-phosphate guanylyltransferase assay. Format: functional. Particulars: 10 µM.
Assay [5] concerns the target T2, Arginase-2, mitochondrial (Homo sapiens) (UniProt P78540).
T2 sequence (whole entry): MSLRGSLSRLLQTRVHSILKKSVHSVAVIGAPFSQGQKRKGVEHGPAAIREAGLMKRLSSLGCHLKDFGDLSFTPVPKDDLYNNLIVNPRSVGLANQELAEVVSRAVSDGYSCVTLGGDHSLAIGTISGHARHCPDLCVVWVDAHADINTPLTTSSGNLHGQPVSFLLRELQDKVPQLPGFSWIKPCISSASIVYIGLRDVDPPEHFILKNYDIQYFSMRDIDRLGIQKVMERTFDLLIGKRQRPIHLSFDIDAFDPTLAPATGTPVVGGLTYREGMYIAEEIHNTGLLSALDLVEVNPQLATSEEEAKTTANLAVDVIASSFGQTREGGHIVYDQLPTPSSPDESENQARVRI
Put plainly: in vitro enzyme assay to detect the production of urea directly proportional to the activity of Arginase II. Note: in the data most compounds retested in dose-response had high values. Particulars: 33.3 µM. The assay is classed as functional.

In assay [6] the target is T3, Proteasome subunit beta (Trypanosoma cruzi) (UniProt O96673).
T3 sequence (whole entry): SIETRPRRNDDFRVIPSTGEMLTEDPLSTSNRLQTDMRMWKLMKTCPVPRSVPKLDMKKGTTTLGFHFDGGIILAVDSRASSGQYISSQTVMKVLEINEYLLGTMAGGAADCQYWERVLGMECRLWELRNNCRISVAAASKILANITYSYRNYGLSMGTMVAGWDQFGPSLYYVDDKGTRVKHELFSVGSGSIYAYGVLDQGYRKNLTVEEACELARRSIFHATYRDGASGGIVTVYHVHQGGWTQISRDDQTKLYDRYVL
Put plainly: Trypanosoma cruzi proteasome chymotrypsin-like activity (TcProtChymo) assay. Note: in the data most compounds retested in dose-response had high values. The assay is classed as functional. Conditions: 9.37 µM.

The species entered for the next assay is Homo sapiens. Put plainly: To identify inhibition of the IFN signalling (Jak-Stat) pathway via expression of an eGFP reporter gene under the control of an IFN-stimulated response element (ISRE) containing MxA promoter. Conditions: 30 µM. Format: functional.
For assay [7], the target named is T4, Tyrosyl-tRNA synthetase, putative (Trypanosoma cruzi (strain CL Brener)) (UniProt Q4DSP6).
T4 sequence (whole entry): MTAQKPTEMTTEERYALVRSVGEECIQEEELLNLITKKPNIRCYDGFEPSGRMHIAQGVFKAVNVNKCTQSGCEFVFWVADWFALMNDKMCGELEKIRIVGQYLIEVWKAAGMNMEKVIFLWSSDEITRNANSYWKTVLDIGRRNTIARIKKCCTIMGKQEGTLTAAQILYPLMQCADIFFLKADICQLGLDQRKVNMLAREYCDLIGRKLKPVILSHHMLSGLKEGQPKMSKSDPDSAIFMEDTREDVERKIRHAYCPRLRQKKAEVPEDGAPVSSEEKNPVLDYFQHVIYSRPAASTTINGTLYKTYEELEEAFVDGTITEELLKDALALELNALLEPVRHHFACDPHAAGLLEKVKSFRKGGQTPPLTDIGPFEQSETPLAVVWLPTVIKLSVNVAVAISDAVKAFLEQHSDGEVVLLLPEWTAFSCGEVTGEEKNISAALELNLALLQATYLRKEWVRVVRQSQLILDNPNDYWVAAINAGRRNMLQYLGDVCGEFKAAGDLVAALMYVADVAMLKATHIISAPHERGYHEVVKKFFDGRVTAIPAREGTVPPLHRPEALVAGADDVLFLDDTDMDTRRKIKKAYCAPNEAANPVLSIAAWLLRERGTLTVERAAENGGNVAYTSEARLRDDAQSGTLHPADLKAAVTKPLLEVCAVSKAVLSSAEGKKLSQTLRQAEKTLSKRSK
The assay is described as follows: Trypanosoma cruzi tyrosyl tRNA synthetase (TcYRS) _High Tyrosine SOP. Note: in the data most compounds retested in dose-response had high values. Format: functional. Particulars: 30 µM.

The target in assay [8] is T4, Tyrosyl-tRNA synthetase, putative (Trypanosoma cruzi (strain CL Brener)). The assay is described as follows: Trypanosoma cruzi tyrosyl tRNA synthetase (TcYRS) SOP. Format: functional. Conditions: 30 µM.
Assay [9] concerns the target Chromo domain-containing protein 1 (Saccharomyces cerevisiae (strain ATCC 204508 / S288c) (Baker's yeast)) (UniProt P32657). Put plainly: ScCHD-1 Enzyme Inhibition Assay. Note: in the data most compounds retested in dose-response had high values. The assay is classed as functional. Particulars: 30 µM.

The structures appear in SMILES notation. For some of these results: Measured potencies and affinities stand elsewhere.

Chromo domain-containing protein 1 (Saccharomyces cerevisiae (strain ATCC 204508 / S288c) (Baker's yeast)), sequence (P32657 whole entry, the tested form may be a part): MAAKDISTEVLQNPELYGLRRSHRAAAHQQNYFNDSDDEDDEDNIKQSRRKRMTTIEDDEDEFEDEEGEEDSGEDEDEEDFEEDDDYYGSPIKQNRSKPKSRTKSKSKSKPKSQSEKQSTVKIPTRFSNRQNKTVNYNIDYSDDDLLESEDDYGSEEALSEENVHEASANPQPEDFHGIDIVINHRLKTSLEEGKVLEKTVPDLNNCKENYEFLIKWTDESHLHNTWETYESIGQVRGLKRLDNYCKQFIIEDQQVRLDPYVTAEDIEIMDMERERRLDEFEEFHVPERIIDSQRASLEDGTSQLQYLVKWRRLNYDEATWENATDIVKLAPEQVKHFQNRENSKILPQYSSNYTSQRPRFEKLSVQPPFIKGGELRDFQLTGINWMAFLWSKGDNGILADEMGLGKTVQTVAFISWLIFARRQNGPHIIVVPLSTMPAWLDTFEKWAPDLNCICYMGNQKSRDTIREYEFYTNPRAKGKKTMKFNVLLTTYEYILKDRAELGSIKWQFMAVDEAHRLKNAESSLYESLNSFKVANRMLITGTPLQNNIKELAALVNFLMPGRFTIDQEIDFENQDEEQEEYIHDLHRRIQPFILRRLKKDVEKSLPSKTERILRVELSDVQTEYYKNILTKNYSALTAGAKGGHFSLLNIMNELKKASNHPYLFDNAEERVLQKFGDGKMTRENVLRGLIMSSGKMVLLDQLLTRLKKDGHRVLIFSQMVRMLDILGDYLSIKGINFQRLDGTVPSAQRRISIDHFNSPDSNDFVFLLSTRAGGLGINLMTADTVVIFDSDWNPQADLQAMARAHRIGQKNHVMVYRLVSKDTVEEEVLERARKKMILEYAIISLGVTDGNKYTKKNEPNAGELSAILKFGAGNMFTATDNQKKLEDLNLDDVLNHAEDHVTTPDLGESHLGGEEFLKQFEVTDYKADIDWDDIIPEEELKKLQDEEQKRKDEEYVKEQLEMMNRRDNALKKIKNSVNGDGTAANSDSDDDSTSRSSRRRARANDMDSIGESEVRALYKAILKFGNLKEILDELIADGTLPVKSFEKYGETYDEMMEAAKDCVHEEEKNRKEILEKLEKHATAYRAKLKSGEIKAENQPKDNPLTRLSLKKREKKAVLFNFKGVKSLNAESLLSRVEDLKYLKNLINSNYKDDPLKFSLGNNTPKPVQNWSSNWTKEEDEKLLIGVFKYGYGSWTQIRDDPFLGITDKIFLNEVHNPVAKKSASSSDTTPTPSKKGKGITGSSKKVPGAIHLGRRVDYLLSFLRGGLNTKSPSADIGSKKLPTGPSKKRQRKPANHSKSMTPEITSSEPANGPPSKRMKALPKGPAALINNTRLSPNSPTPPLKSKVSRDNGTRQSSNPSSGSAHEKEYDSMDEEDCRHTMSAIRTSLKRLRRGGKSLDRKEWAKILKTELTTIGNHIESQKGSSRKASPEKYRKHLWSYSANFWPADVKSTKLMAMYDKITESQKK
Protein translocase subunit SecA (Escherichia coli (strain K12)), sequence (P10408 whole entry): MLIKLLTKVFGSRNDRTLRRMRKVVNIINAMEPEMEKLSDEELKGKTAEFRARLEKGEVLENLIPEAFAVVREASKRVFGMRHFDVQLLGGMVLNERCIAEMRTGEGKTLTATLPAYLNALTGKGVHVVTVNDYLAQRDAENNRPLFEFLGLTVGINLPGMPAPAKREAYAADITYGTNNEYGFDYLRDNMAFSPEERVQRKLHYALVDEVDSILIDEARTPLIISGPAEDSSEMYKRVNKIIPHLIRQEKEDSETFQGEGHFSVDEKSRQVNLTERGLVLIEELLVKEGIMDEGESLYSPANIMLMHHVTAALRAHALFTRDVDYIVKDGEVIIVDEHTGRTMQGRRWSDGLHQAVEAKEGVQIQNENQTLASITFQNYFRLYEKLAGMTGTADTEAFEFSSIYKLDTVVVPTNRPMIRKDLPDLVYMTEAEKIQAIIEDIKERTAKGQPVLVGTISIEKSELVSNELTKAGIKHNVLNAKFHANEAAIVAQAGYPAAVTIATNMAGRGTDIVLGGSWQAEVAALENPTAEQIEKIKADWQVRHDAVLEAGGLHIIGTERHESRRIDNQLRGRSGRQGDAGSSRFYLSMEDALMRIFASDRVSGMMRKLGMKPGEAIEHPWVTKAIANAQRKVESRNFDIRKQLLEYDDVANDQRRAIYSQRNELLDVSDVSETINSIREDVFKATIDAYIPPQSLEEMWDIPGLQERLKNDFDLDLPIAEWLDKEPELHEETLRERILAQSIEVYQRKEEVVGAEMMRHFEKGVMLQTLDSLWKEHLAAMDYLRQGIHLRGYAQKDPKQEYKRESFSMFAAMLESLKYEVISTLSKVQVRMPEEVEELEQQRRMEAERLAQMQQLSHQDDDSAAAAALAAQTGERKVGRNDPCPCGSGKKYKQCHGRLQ

On to `COc1ccnc(N2CCN(C(=O)CCc3nccs3)CC2)n1`, for which the Percent Effect was 0.0461% in assay [1]; 8.11% in assay [2]; -3.33% in [3]; 0.0327% in assay [4]; -1.54% in the assay on Trypanosoma cruzi; -2.38% in [5]. For the same compound, the Percent Effect was 12.1% in assay [6]; 14.1% in the assay filed under Homo sapiens; 2.65% in assay [7]; 7.32% in assay [8]; -3.79% in [9].
Turning to `CNc1nc2c(s1)C(c1c(Cl)cccc1Cl)CC(=O)N2` (stereo unspecified), the Percent Effect in assay [1] is 2.52%; in assay [2], 5.26%; in [3], -467%; in assay [4], 4.3%; in the assay on Trypanosoma cruzi, 0.682%; in assay [5] it was 0%. Moreover, the Percent Effect in assay [6] was 17%; in the assay listed under Homo sapiens, 4.23%; in assay [7], -10.6%; in [8], -10.4%; in [9], -2.54%.
As for `Cc1ccc(NC(=O)Cn2cc(I)cn2)cc1`, the Percent Effect in assay [1] was -4.63%; in assay [2], -4.17%; in assay [3], -12.3%; in assay [4] it was 3.22%; in the assay with Trypanosoma cruzi, -2.82%; in assay [5] it was -1.32%. Also, the Percent Effect in assay [6] is 6.32%; in the assay filed under Homo sapiens, 28.2%; in assay [7] it was -4.21%; in assay [8], -7.69%; in assay [9] it was 3.77%.
With `CC(=O)Nc1nc(C(=O)NC(C)c2ccc3c(c2)OCCO3)cs1` (stereo unspecified), the Percent Effect is -5.25% in assay [1]; 18.2% in assay [2]; 6.51% in assay [3]; -11.3% in [4]; 5% with Trypanosoma cruzi; -4% in [5]. The Percent Effect in assay [6] is 8.97%; in the assay listed under Homo sapiens, 14.6%; in [7], 3.81%; in [8], 21.2%; in assay [9], -21.9%.
On to `Cc1cccc(CN2C(=O)CC[C@@H]3[C@H]2CCN3CC2CCOCC2)n1`, for which the Percent Effect in [1] was -3.19%; in assay [2], 16%; in [3], 1.45%; in assay [4], -4.46%; with Trypanosoma cruzi, 2.36%; in assay [5] it was 0.699%. Also, the Percent Effect in assay [6] was 14%; in the assay filed under Homo sapiens, -19.1%; in assay [7], 5.32%; in [8], 11.5%; in [9], -4.59%.
In the case of `COCCO[C@@H]1CCN(Cc2csc(C)n2)[C@H]1Cc1ccccc1`, the Percent Effect in assay [1] is -2.84%; in [2], -5.41%; in assay [3] it was -0.151%; in assay [4], -7.92%; in the assay on Trypanosoma cruzi, -3.03%; in assay [5], -1.24%. Also, the Percent Effect in assay [6] is -1.29%; in the assay filed under Homo sapiens, 8.8%; in assay [7], 1.07%; in assay [8] it was -1.24%; in assay [9], -1.36%.
Take `Cc1ccccc1CCNC(=O)C1CC(=O)N(CC(F)(F)F)C1` (stereo unspecified): the Percent Effect in assay [1] is -3.95%; in assay [2], 24.3%; in assay [3] it was -20.9%; in assay [4], -4.07%; with Trypanosoma cruzi it was 1.42%; in assay [5] it was -21.2%. Further, the Percent Effect is 10.1% in [6]; 25.2% in the assay listed under Homo sapiens; 5.42% in assay [7]; 18.5% in assay [8]; -11.1% in assay [9].
`CN(Cc1ccccc1F)C(=O)CS(=O)(=O)Cc1ccc(Cl)c(Cl)c1`: the Percent Effect in assay [1] is 0.269%; in [2] it was 10.4%; in [3] it was 6.8%; in assay [4], 0.809%; in the assay on Trypanosoma cruzi it was 2.06%; in assay [5] it was -8.21%. The Percent Effect in [6] was 4.29%; in the assay listed under Homo sapiens it was 9.03%; in assay [7], -6.67%; in assay [8], -296%; in assay [9], -20.3%.
On to `Cn1c(Cn2ccnc2)nnc1C1CCCN(C2CCCCC2)C1` (stereo unspecified), for which the Percent Effect in assay [1] is -3.14%; in assay [2], 8.11%; in [3], 5.59%; in assay [4], 1.26%; in the assay with Trypanosoma cruzi, 1.93%; in assay [5] it was 2.38%. Moreover, the Percent Effect was 3.1% in [6]; -7.16% in the assay listed under Homo sapiens; 5.82% in assay [7]; 19.5% in [8]; -3.83% in assay [9].
For the compound `CCC(NC(=O)C1CCN(S(C)(=O)=O)CC1)c1ccc(OC)c(OC)c1` (stereo unspecified), the Percent Effect in assay [1] is -2.12%; in assay [2], -2.6%; in assay [3], 3.25%; in [4], -1.28%; in the assay on Trypanosoma cruzi it was -1.48%; in assay [5], -5.52%. Besides, the Percent Effect was 11.2% in [6]; -4.52% in the assay filed under Homo sapiens; 3.23% in assay [7]; 1.24% in assay [8]; 3.51% in assay [9].
For the compound `COc1ccc(C(=O)NS(=O)(=O)c2cncc(Br)c2)cc1OC`, the Percent Effect was -6.13% in [1]; -5.41% in assay [2]; -4.05% in assay [3]; 9.13% in [4]; -2.51% in the assay on Trypanosoma cruzi; 0% in assay [5]. Also, the Percent Effect is 2.07% in [6]; 24.4% in the assay filed under Homo sapiens; 2.65% in assay [7]; 0% in assay [8]; -1.34% in assay [9].
